HCV inhibitor: qHTS Assay for Inhibitors of Hepatitis C Virus (HCV). Huh7.5.1 HCVcc-Cre infection, luciferase reporter, 44 h. 340,000 compounds, 3.4% hits. Potency, µM (series often up to 41.8 µM), hits mostly inhibitors. AID 651820, 2012; active = well fitted inhibition curve with a large enough effect; inconclusive = small, poorly fitted or top-dose-only effect, or another doubt; inactive = no such curve, though single readings can be large or run the other way
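Whole-lifecycle infectious HCVcc-Cre system; cells 1,000/well, compound then virus (~0.5 moi) added 4 h after plating, 44 h culture. Luciferase read 15 sec following 15 min substrate incubation, room temp.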
SARS PLpro yeast-1: qHTS of Yeast-based Assay for SARS-CoV PLP; 330,000 compounds, 0.19% hits; AID 485353, 2010; Potency, µM (titrated, usually from 32.9 µM), hits mostly activators; S. cerevisiae expressing SARS-CoV PLpro, growth rescue; calls by dose curve; note: nearly all actives have a fitted effect of over 55% in size
HCMV antiviral: qHTS Assay for inhibitors of the human cytomegalovirus (HCMV); 410,000 compounds, 4.5% hits; HFF cells, HCMV-luciferase reporter, 72 h; active compounds read low; activity change, negative = inhibition, % at 57.5 µM; in the data active = activity change below about -60%; inconclusive = no clear call, values can overlap the other calls; inactive = above about -39%
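Screen run at 2 compound doses on HFFs infected with reporter HCMV, MOI 1 PFU/cell. Luciferase activity from cell lysates at 72 h post infection gave inhibition relative to buffer-only and Salinomycin wells.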
Lassa entry inh: qHTS for Inhibitors of binding or entry into cells for Lassa Virus. Potency, µM (titrated, usually from 37.9 µM), usual class: inhibitors. AID 540256, 2011. 300,000 compounds, 1.2% hits. Lassa virus pseudotype entry inhibition, cell reporter; calls by dose curve; tested in HEK293 cells; note: nearly all actives have a fitted effect of over 50% in size
FMDV antiviral: High Throughput Screening for Foot and Mouth Disease Virus Antivirals; AID 1159524, 2015; Potency, µM (titrated, usually from 57.9 µM), usual class: inhibitors; FMDV antiviral cell-based qHTS; 410,000 compounds, 1.2% hits; calls by dose curve; tested in HEK293T cells; note: read-out not given here; nearly all actives have a fitted effect of over 45% in size
MARV entry inh: qHTS for inhibitors of binding or entry into cells for Marburg Virus; Marburg virus pseudotyped entry inhibition, cell reporter; Potency, µM (highest dose often 37.8 µM), usual class: inhibitors; 300,000 compounds, 1.8% hits; AID 540276, 2011; calls by dose curve; tested in HEK293 cells
SARS PLpro yeast-2: qHTS of Yeast-based Assay for SARS-CoV PLP: Hit Validation; shares compounds with SARS PLpro yeast-1; yeast expressing SARS-CoV PLpro, growth phenotype rescue; calls only; 1,000 compounds, 19% hits; AID 652038, 2013; call rule not given here
Of the large screens only hits and unclear results are named; the others gave an inactive call (follow-up assays come after a bar, where shown); ! = a repeat was not active. Hits are enriched below; roughly 8% of the tested compounds scored in any of these assays.

Cc1ccc(NC(=O)c2cc3c(-c4ccccc4)nn(-c4ccccc4)c3s2)cc1	none (no result: HCV inhibitor, SARS PLpro yeast-1)
CCc1ccc(CN2CCc3nc(N4CCN(c5ccccc5F)CC4)ncc3C2)cc1	FMDV antiviral inconclusive (no result: HCV inhibitor, SARS PLpro yeast-1, MARV entry inh)
Cc1ccc2c(c1)c(=O)c(Br)c(C)n2Cc1ccccc1	HCV inhibitor inconclusive, SARS PLpro yeast-1 inconclusive | SARS PLpro yeast-2 inactive
Cc1c(N/N=C(\C#N)C(=O)c2ccc(Cl)cc2)c(=O)n(-c2ccccc2)n1C	HCV inhibitor inconclusive, SARS PLpro yeast-1 13µM, HCMV antiviral -100, Lassa entry inh inconclusive, MARV entry inh 4.1µM | SARS PLpro yeast-2 inactive
Nc1cc(Cl)nc(N/N=C/c2c(O)ccc3ccccc23)n1	HCV inhibitor inconclusive, SARS PLpro yeast-1 2.5µM, HCMV antiviral -71, Lassa entry inh inconclusive, MARV entry inh inconclusive | SARS PLpro yeast-2 inactive
O=C(CCC(=O)Nc1ccc(Cl)cc1Cl)N/N=C/c1ccc([N+](=O)[O-])o1	HCV inhibitor inconclusive, HCMV antiviral -77, Lassa entry inh inconclusive, MARV entry inh inconclusive
Cc1c(C=O)c2ccccc2n1Cc1ccc([N+](=O)[O-])cc1	SARS PLpro yeast-1 inconclusive, Lassa entry inh inconclusive, FMDV antiviral inconclusive, MARV entry inh inconclusive | SARS PLpro yeast-2 inactive
C(=C\c1ccccc1)/CNn1cnnc1	SARS PLpro yeast-1 inconclusive | SARS PLpro yeast-2 inactive
CC1CN=C(c2ccc(Cl)cc2)c2c3ccc(C(F)(F)F)cc3nn21 (centres undefined)	none (no result: HCV inhibitor, SARS PLpro yeast-1, Lassa entry inh, FMDV antiviral, MARV entry inh)
Cc1sc2nc(CSCC(=O)N(C)c3ccccc3)[nH]c(=O)c2c1C	SARS PLpro yeast-1 inconclusive, HCMV antiviral inconclusive, FMDV antiviral inconclusive, MARV entry inh inconclusive | SARS PLpro yeast-2 inactive
Cc1oc2cc(OCc3cnn(-c4ccccc4)c3)ccc2c(=O)c1Oc1ccccc1F	SARS PLpro yeast-1 2.5µM, FMDV antiviral inconclusive | SARS PLpro yeast-2 inactive
CC(C)=CCCC1(C)C=Cc2c(O)c3c(c(CC=C(C)C)c2O1)OC12C(=CC4CC1C(C)(C)OC2(C/C=C(/C)C(=O)O)C4=O)C3=O (centres undefined)	FMDV antiviral 5.6µM (no result: HCV inhibitor, SARS PLpro yeast-1, HCMV antiviral, Lassa entry inh, MARV entry inh)
COc1ccc(/C=C2\CN(Cc3ccccc3)C/C(=C\c3ccc(OC)cc3)C2=O)cc1	SARS PLpro yeast-1 20µM, Lassa entry inh 7.9µM, FMDV antiviral inconclusive, MARV entry inh inconclusive | SARS PLpro yeast-2 inactive
O=C(N/N=C/c1c(O)n(-c2ccc(Cl)cn2)c(=O)c2ccccc12)c1ccncc1	SARS PLpro yeast-1 13µM | SARS PLpro yeast-2 inactive
CC1CCCN(c2nc3c(c(=O)[nH]c(=O)n3C)n2CCCc2ccccc2)C1 (centres undefined)	SARS PLpro yeast-1 inconclusive, FMDV antiviral inconclusive (no result: Lassa entry inh, MARV entry inh) | SARS PLpro yeast-2 inactive
COC(=O)[C@@H]1C[C@@H](NC(=O)c2cnsn2)CN1Cc1ccc(Cl)cc1	none (no result: HCV inhibitor, SARS PLpro yeast-1, HCMV antiviral, Lassa entry inh, MARV entry inh)
Cc1ccccc1NC(=O)N1CCc2cc(S(=O)(=O)N3CCC(C)CC3)ccc21	none (no result: HCV inhibitor, SARS PLpro yeast-1, Lassa entry inh)
CCOc1ccc(/C=C/c2nc(C#N)c(N(C)C)o2)cc1	none (no result: HCV inhibitor, SARS PLpro yeast-1)
NNc1nc(-c2ccccc2)cc(-c2ccccc2O)n1	HCV inhibitor inconclusive, MARV entry inh inconclusive
COc1ccc(-n2nc(C(F)(F)F)cc2-c2ccc(Cl)cc2)cc1	MARV entry inh inconclusive (no result: HCV inhibitor, SARS PLpro yeast-1, HCMV antiviral, Lassa entry inh)
COc1ccc(NC(=O)c2cc(-c3ccco3)nc3ccccc23)cc1S(=O)(=O)N1CCOCC1	HCV inhibitor 8.9µM (no result: Lassa entry inh, MARV entry inh)
CCOc1ccc(Nc2oc(-c3cccc(Cl)c3)nc2C#N)cc1	SARS PLpro yeast-1 inconclusive | SARS PLpro yeast-2 inconclusive
COc1ccc(Cc2nnc(NC(=O)c3ccc(Cl)c([N+](=O)[O-])c3)s2)cc1	none
CCOC(=O)CN(Cc1ccccc1)C(C(=O)NC1CCCCC1)c1ccc(C)cc1 (centres undefined)	none (no result: HCV inhibitor, SARS PLpro yeast-1)

Source: PubChem BioAssay
